In PubChem BioAssay (NCI):
This is part of a sample that, as a whole, favours compounds with a hit. Of some 83,000 tested, about 20% had one in any assay.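 For each line, cells grew in 96-well plates with the test compound present at a single concentration for 48 hours.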 Unmarked numbers belong to inactive results. Active and inactive are the calls of the source. How the source made its calls: active means growth percent below 10; inactive means the rest.

Test system: HL-60(TB) leukemia
Assay: NCI-60 one-dose screen, 48 h (100 = growth as untreated, 0 = no growth, -100 = all killed)
Settings: 10 µM unless noted

SMILES	growth
CCOC(=O)c1cn2ncnc(Oc3ccc(NC(=O)NC4CC4)c(F)c3)c2c1C	70.9%
Cc1ccc(/C=C/C(=N/N=C(N)N)c2ccccc2)cc1	7.52% (active)
O=C(CCOCCNC(=O)COc1ccc2c(c1)OCC(c1ccc(F)cc1)C2=O)NCCCC(O)(P(=O)(O)O)P(=O)(O)O (stereo unspecified)	104%
OCC(O)C(O)C(O)C(/C=N/Nc1ccccc1)=N/Nc1ccccc1 (stereo unspecified)	98.6%
O=C(CC1(O)C(=O)Nc2c(Cl)ccc(Cl)c21)c1ccc(Cl)cc1Cl (stereo unspecified)	80.8%
C=C(C)C1CCC2(C(=O)O)CCC3(C)C(CCC4C5(C)CCC(OC(=O)NCc6ccccc6)C(C)(C)C5CCC43C)C12 (stereo unspecified)	23%
COc1cc(/C=N/NC(=O)c2ccccc2Nc2ccnc(C(F)(F)F)c2)ccc1O	14%
Cc1cnc(NC(=O)Nc2cc(Br)c(C)cc2OC[C@@H]2CNCCO2)cn1	-25.3% (active)
COc1ccc(N2C(=O)CC(c3cc(OC)c(OC)c(OC)c3)C3C2=NC(=O)N3C)cc1 (stereo unspecified)	107%
COc1ccc(C2=NN(C=O)C(c3cccc(Nc4ccnc5cc(Cl)ccc45)c3)C2)cc1 (stereo unspecified)	-13.1% (active)
C/C(=C\CCc1ccoc1)CC/C=C(\C)CCCN1CCSCC1	73.9%
COc1cc(NC(N)=NCCC(C)(C)Oc2ccc(C(F)(F)F)cc2)ncc1C#N	-51.1% (active)
CN1CCN(C(=O)[C@]23CCC(C)(C)C[C@H]2C2=CC[C@@H]4[C@@]5(C)C/C(=C/c6cccnc6)C(=O)C(C)(C)[C@@H]5CC[C@@]4(C)[C@]2(C)CC3)CC1	-32.4% (active)
CC(c1ccccc1)N(C)C (stereo unspecified)	88.5%
Fc1cccc(Oc2ccc(Nc3ncnc4ccc(OCCCN5CCOCC5)cc34)cc2Cl)c1	83.6%
Cc1nc2c(-c3cnc(N)nc3)nc(N3CCOCC3)nc2n1C(C)C	10.8%
CC(C)(C)c1cc(C(=O)Nc2ccccc2C(=O)NCCN)cc(C(C)(C)C)c1	-51.8% (active)
CN1CC[C@@H](c2c(O)cc(O)c3c(=O)cc(-c4ccccc4Cl)oc23)[C@@H]1CO	-28.6% (active)

SMILES	growth
CCCCSc1ncnc2c1ncn2C1CCCCO1 (stereo unspecified)	90.4%
Brc1cccc(-n2ncc3c(Nc4ccc(-c5nnc(-c6ccccc6)o5)cc4)ncnc32)c1	122%
O=c1[nH]c2cc(Cl)c(Cl)cc2n2cc3ncccc3c12	65.5%
O=C(NCc1ccc(Cn2c(=O)sn(-c3ccccc3)c2=O)cc1)OCc1ccc2c(Br)cc(Br)c(O)c2n1	-41.3% (active)
CC1C(c2ccccc2)OCCN1C(=S)Nc1ccc(S(=O)(=O)N2CCCCC2)cc1 (stereo unspecified)	89.1%
COc1ccc(-c2ccc(-c3ccc(C(=N)N)nc3)s2)cc1Cl	-48.7% (active)
C=C(C)[C@@H]1CC[C@]2(C)[C@H](C(=O)C=C3[C@@H]4C[C@](C)(C(=O)N5CCN(C)CC5)CC[C@]4(C)CC[C@]32C)[C@@]1(C)CCC#N	-22% [100 µM] (active)
COc1ccc(C2=Nn3c(nnc3-c3ccc(Cl)cc3N)SC2)cc1	100%
Cn1cc(-c2csc(-c3cn(C(=O)OC(C)(C)C)c4ccccc34)n2)c2cccnc21	65.8%
Cc1c(C(=O)OCCCCOC(=O)c2c(C)n(C)c3scc[n+]23)[n+]2ccsc2n1C	87.1%
O=C(NO)c1ccc(CNc2cccc3nc(C4CC4)n(-c4ccccc4)c(=O)c23)cc1	7.45% (active)
Cn1cc(-c2nc(-c3cn(C)c4ncccc34)cs2)c2ccccc21	28.4%
CC(=O)OC[C@]12CCC(C)(C)C=C1[C@H]1CC[C@@H]3[C@@]4(C)CCCNC(C)(C)[C@@H]4CC[C@@]3(C)[C@]1(C)CC2	0.652% (active)
COc1cc(NS(C)(=O)=O)ccc1Nc1c2ccc(Cl)cc2nc2c(OC)cccc12	-30.1% (active)
N#Cc1c(-c2ccc(Cl)cc2)nc(N/N=C/c2cccc(Br)c2)nc1N1CCOCC1	40.6%
COc1ccc(C2C=C(c3ccc(Cl)c(Cl)c3)N=C3SC(C)=CN32)cc1 (stereo unspecified)	83.3%
COc1ccc2c(c1)nc(NNC(=O)c1cnccn1)c1cccn12	-6.85% (active)
CC1=C(O)C(=O)C(c2c(C)cc(C)c(Br)c2C)=C(O)C1=O	53.4%
